Records with an inconclusive call do not appear. Active and inactive are the calls of the source. The call rests on the fitted dose curve; in most records, active means well fitted curve in the direction sought with a large enough effect; inconclusive means small, poorly fitted or top-dose-only effect, or another doubt; inactive means no such curve, though single readings can be large; an effect the other way counts as inactive or inconclusive.

Test [1] can be described thus: Primary qHTS for inhibitors of nuclear receptor binding SET domain protein 2 (NSD2) in an isogenic RCH-ACV NSD2 p.E1099K mutant (9B) (AID 1645876).
The nature of test [2]: Primary qHTS for inhibitors of nuclear receptor binding SET domain protein 2 (NSD2) in an RCH-ACV wild type WT cells (2C) (AID 1645877). Background: In qHTS, concentration-response curves come from the screen itself.
Further: nearly all actives have a fitted effect of over 70% in size.
Potency means the concentration at half of the fitted maximal effect.

Regarding `C1=Cc2ccccc2C(=C2CCN(CCCCc3nn[nH]n3)CC2)c2ccccc21`, the Potency entry in test [1] and in test [2] was “inactive” each time.
`C#CCCCn1cc(-c2cccc3c2N[C@H](C)CC(=O)N3)cn1`: the Potency in test [1] was 23 µM (active); in test [2], 14.5 µM (active).
On the same counts, the results for `C/C=C(\C)[C@@H]1C(C)=C[C@@H]2[C@H]([C@@H]1/C=C/C=C/C(=O)O)[C@@H](C)CC[C@@H]2O` are 5.05 µM (active) and 4.01 µM (active).
On to `Cc1ccc(N2CCN(CCC3NC(=O)c4ccccc43)CC2)cc1C` (stereo unspecified), for which the Potency result in test [1] and in test [2] was “inactive” each time.
For `Cc1cc(F)c(C(=O)Nc2cccc(-c3nncn3C(C)C)n2)cc1-n1cnc(C2CC2)c1`, the Potency was 11.8 µM (active) in test [1] and 9.34 µM (active) in test [2].
On to `C=C1CCC2C(C)(C(=O)O)CCCC2(C)C1CCC1=CCOC1=O` (stereo unspecified), for which the Potency entry in test [1] and in test [2] was “inactive” in each case.
Turning to `C/C1=C\CCC2=CC(OC2=O)C(C)(C)/C=C/C1=O` (stereo unspecified), the Potency was 6.49 µM (active) in test [1] and 2.9 µM (active) in test [2].
On the same counts, the results for `C=C1C(=O)OC2/C=C(/C)C3=CC(=O)C(C)(CC(OC(=O)/C(C)=C/COC(C)=O)C12)O3` (stereo unspecified) are 1.12 µM (active) and 0.399 µM (active).
As for `C=C1C(=O)O[C@@H]2C3C(=C(C)[C@@H](O)[C@@H](OC(=O)/C(=C/C)COC(C)=O)[C@@H]12)C(=O)[C@H]1O[C@@]31C` (stereo partly specified), the Potency in test [1] is 2.82 µM (active); in test [2], 1.59 µM (active).
On the same counts, the results for `C[C@@H]1CC[C@]2(C(=O)O)CC[C@]3(C)C(=CCC4[C@@]5(C)CC[C@H](O)[C@](C)(C(=O)O)C5CC[C@]43C)C2[C@]1(C)O` (stereo partly specified) are “inactive” and “inactive”.
On the same counts, the results for `Cc1nc2ccc(CN(C)c3ccc(C(=O)NC(CCC(=O)O)C(=O)O)s3)cc2c(=O)[nH]1` (stereo unspecified) are 0.0092 µM (active) and 0.0092 µM (active).
On the same counts, the results for `OC1(CN2CCC(COc3noc4cccc(O[C@@H]5CCOC5)c34)CC2)CCOCC1` are “inactive” and “inactive”.
Take `Cc1ccc(C)c(-c2cc(C(F)(F)F)nn2-c2ccc(S(N)(=O)=O)cc2)c1`: the results for the Potency in test [1] and in test [2] were 20.5 µM (active) and 25.8 µM (active), respectively.

The record behind these values is PubChem BioAssay (NCATS).
